Compound activity deposited in PubChem by National Center for Advancing Translational Sciences (NCATS).
This is a sample that favours compounds with a hit; in the whole collection about 7.3% have one here.
FMDV inh: foot and mouth disease virus antiviral activity | actives 1.2% (n = 410,000) | Potency, µM (doses to about 57.9 µM), inactives show top-dose activity change, negative = inhibition, hits mostly inhibitors | FMDV antiviral cell-based qHTS; calls by dose curve; tested in HEK293T cells; further: read-out not given here; potency means the concentration at half of the fitted maximal effect; nearly all actives have a fitted effect of over 45% in size
AmpC no deterg: AmpC beta-lactamase inhibition without detergent; P00811; AmpC nitrocefin hydrolysis, absorbance 480 nm, 0.0001% Triton; Potency, µM (highest dose often 57.1 µM), for inactives: at the top dose activity change, negative = inhibition, usual class: inhibitors; actives 0.52% (n = 330,000); AID 485341;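 further: potency means the concentration at half of the fitted maximal effect; plate controls were no compound for no effect and no enzyme for full effect; nearly all actives have a fitted effect of over 20% in size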
Target sequence (P00811 whole entry, looked up): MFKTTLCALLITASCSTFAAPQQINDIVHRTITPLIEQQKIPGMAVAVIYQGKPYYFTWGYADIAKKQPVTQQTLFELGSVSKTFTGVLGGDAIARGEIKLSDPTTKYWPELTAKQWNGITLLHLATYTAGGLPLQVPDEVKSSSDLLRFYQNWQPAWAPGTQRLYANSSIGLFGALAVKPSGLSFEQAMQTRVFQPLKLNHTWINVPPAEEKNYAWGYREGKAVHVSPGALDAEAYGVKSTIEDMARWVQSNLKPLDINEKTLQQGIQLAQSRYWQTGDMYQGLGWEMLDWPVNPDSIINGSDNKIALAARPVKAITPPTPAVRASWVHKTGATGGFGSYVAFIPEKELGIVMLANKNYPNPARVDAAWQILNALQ
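AmpC (5.3 nM in the dispensed reagent) in 20 mM phosphate pH 7.0 with 0.01% (detergent screen) or 0.0001% Triton X-100 was preincubated with compounds for 15 min at room temperature. Nitrocefin was then added from an 800 uM solution, and hydrolysis was followed at 480 nm.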
HCMV inh: human cytomegalovirus inhibition. HFF cells, HCMV-luciferase reporter, 72 h; hits give low values. activity change, negative = inhibition, % at 57.5 µM. actives 4.5% (n = 410,000); in the data active means activity change below about -60%; inconclusive means no clear call, values can overlap the other calls; inactive means above about -39%
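Steps: HFFs plated, 16 h 37C; compounds added; HCMV-luciferase added to MOI 1 PFU/cell; 72 h 37C; OneGlo reagent, 5 min room temperature; luminescence read, normalized to controls.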
HCV inhibitor: blocks hepatitis C virus; Huh7.5.1 HCVcc-Cre infection, luciferase reporter, 44 h; Potency, µM (titrated, usually from 41.8 µM), for inactives: top-dose activity change, negative = inhibition, usual class: inhibitors; actives 3.4% (n = 340,000); further: potency means the concentration at half of the fitted maximal effect
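Infectious HCV cell culture screen: compound-treated cells (1,000/well, pre-plated 4 h) are infected with HCVcc-Cre at roughly 0.5 moi and grown 44 h. Infection is quantified by luciferase signal after 15 min substrate incubation at room temperature.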
AmpC detergent: AmpC beta-lactamase inhibition with detergent present; AmpC hydrolysis of nitrocefin, absorbance 480 nm, 0.01% Triton; Potency, µM (highest dose often 114 µM), inactives show top-dose activity change, negative = inhibition, most hits filed as inhibitors; actives 0.041% (n = 370,000); AID 485294;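 further: potency means the concentration at half of the fitted maximal effect; 0% = no-compound wells and -100% = no-enzyme wells; nearly all actives have a fitted effect of over 25% in size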
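20 mM phosphate pH 7.0 + 0.01% (detergent screen) or 0.0001% Triton X-100; 5.3 nM AmpC reagent; cpd preinc 15 min RT; nitrocefin (800 uM stock) to start; A480 q20 s × 4 min; Activity was normalised to no-enzyme and no-compound control wells.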
* marks the source's active call; other numbers are inactive results; ? = inconclusive; . = no result shown; ! = a repeat was not active; [ ] = another dose, or the depositor's remark. Unless noted, the call rests on the fitted dose curve; in most records, active means well fitted curve in the direction sought with a large enough effect; inconclusive means small, poorly fitted or top-dose-only effect, or another doubt; inactive means no such curve, though single readings can be large; an effect the other way counts as inactive or inconclusive. Unless noted, on the % scale 0 is the no-effect control and ±100 the full control effect.

SMILES	FMDV inh	AmpC no deterg	HCMV inh	HCV inhibitor	AmpC detergent
Cc1cc(C[n+]2ccsc2N)c2ncccc2c1	-13%	-18%	-15	-5%	0%
Cn1nc(C(F)(F)F)c(-c2cccc(C(F)(F)F)c2)c1NC(=O)c1ccco1	-22%	60%	-71*	-6%	-4%
CCCCCCSc1cc(-c2nc3ccc(C)cn3c2NCc2ccccc2)ccc1OC	40µM*!	4%	54	-16%[8.37 µM]	-3%
Cc1ccccc1OCC(O)Cn1c(SC(C)C)nc2c1c(=O)[nH]c(=O)n2C (stereo not given)	?	37%	6	-26%	-11%
C=Cc1ccc(Cn2c(C)c(C(=O)NCc3ccc(C#N)cc3)sc2=O)cc1	?	.	-60*	.	.
CCC1CN2CCc3cc(OC)c(OC)cc3C2CC1CC1NCCc2cc(OC)c(OC)cc21 (stereo not given)	0%	.	.	.	.
CCOc1ccccc1CN1CCNC(=O)C1CC(=O)NCc1nccn1CC (stereo not given)	-16%	60%	-67*	-14%	-3%
CCOC(=O)Cc1cc(=O)[nH]n(-c2ccccc2)c1=O	13%	.	37	?	.
COc1ccccc1NC(=O)N(C)C[C@H]1OCc2cn(nn2)CCCC(=O)N([C@H](C)CO)C[C@@H]1C	.	.	-6	.	.
Cc1cccc(C)c1OCC(=O)Nc1cccc(NC(=O)c2ccco2)c1	0%	1%	-31	11µM*	1%
COc1ccccc1NC(=O)Nc1ccc(S(=O)(=O)Nc2onc(C)c2C)cc1	0%	-20%	-4	-2%	-10%
COCCNC(=O)Cn1nc(Cc2ccncc2)c2ccccc2c1=O	-13%	-7%	11	19%	-8%
CC(=O)n1cc(N(C(=O)CCl)c2ccc(Cl)cc2)c2ccccc21	11µM*	29%	.	3.5µM*	3%
CCOc1ccc(N2CC(C(=O)Nc3ccc4c(c3)OCCO4)CC2=O)cc1 (stereo not given)	?	24%	-33	1%	5%
Cc1ccc(OCC(=O)Nc2cc(C(=O)O)cc(C(=O)O)c2)cc1C	-6%	-14%	-65*	-3%	0%
S=C(NCCCc1ccccc1)Nc1ccccc1Cl	42%	-25%	-60*	-15%	-4%
Cc1ccn2c(=O)c(C(=O)NCCc3ccccc3)c(O)nc2c1	52%	.	7	.	4%
CCc1c(C)nc2ncnn2c1N1CCCC(C(=O)Nc2cc(F)ccc2C)C1 (stereo not given)	35µM*	5%	-35	-30%	-7%
CCOC(=O)c1cc(-c2ccc(OC)cc2)n(CCC(=O)NCCc2ccccc2)c1C	31%	.	9	.	12%
O=C(COC(=O)CN1C(=O)NC2(CCCCC2)C1=O)Nc1cc(F)ccc1F	-23%	-10%	-9	11%	.
Cc1cc(Cl)ccc1NC(=O)CCS(=O)(=O)c1ccc2c(c1)CC(C)N2C(=O)C1CC1 (stereo not given)	-25%	.	-65*	.	13%
Cc1ccc(C#N)c(SCc2ccccc2F)n1	8%	-37%	?	4%	-5%
O=C(NCCCN1CCN(c2ccccc2F)CC1)c1nnc(Cc2ccc(Cl)cc2Cl)o1	-28%	.	-3	.	12%
CC(C)(CNC(=O)c1ccc([N+](=O)[O-])c(Cl)c1)CNC(=O)c1ccc([N+](=O)[O-])c(Cl)c1	?	15%	-97*	?	0%
CC1CC1C(=O)Nc1cc(S(=O)(=O)N2CCOCC2)ccc1N1CCCC1 (stereo not given)	-7%	-4%[11.4 µM]	?	10µM*	?
SMILES	FMDV inh	AmpC no deterg	HCMV inh	HCV inhibitor	AmpC detergent
CCN(CC)CCCN(C(C)=O)c1nc(-c2cc(OC)ccc2OC)cs1	33%	10%	?	6.3µM*	-8%
O=C(NCCc1ccc(OC(F)F)cc1)C1CC(=O)N(c2ccc3c(c2)OCCO3)C1 (stereo not given)	-5%	-2%	-13	2%	2%
O=C1CCCC(=NNC(=O)c2cc3ccccc3cc2O)C1	-15%	32µM*	.	-18%	.
COc1cccc(CN(C)CC(=O)Nc2cc3oc4ccccc4c3cc2OC)c1	2%	20%	18	16µM*	7%
Cc1ccc(Cn2cc(C(=O)c3ccc(F)cc3)c(=O)c3cc4c(cc32)OCO4)cc1	-7%	.	8	.	-13%
Cc1cc(NC(=O)c2ccc(S(=O)(=O)N3CCc4ccccc43)cc2)no1	?	-53%	?	25%	7%
Clc1ccc(OCCCN2CCCC2)cc1Cl	-5%	-27%	10	?	-3%
Cc1ccccc1CSCc1nc2ccccc2[nH]1	5%	-28%	-3	?	?
CC1=C(C(=O)Nc2cccnc2)C(c2ccc(F)cc2)n2nc(SCc3ccccc3)nc2N1 (stereo not given)	-20%	.	-14	.	5%
CCN(C(=O)COC(=O)/C(=C/c1ccccc1)n1nnnc1C)C1CCCCC1	22µM*	44%	?	?	?
CCOc1cc(/C=C2\N=C(SC(C)C(N)=O)N(c3ccc(OC(F)F)cc3)C2=O)ccc1O (stereo not given)	-10%	-18%	-62*	?	3%
Cc1cc(C)c2nc(/N=C(\N)NC(=O)Nc3ccccc3)nc(C)c2c1	?	-12%	?	11µM*	-1%
COc1cc(NC(=NS(=O)(=O)c2ccccc2)c2ccccc2)ncn1	24%	.	170	0%	.
COc1cccc(Cn2c(CNS(=O)(=O)c3ccc(F)c(Cl)c3)nc3cccnc32)c1	46%	.	-14	.	0%
Cc1cccc(OCC(=O)OCC(=O)NCC2CCCO2)c1C (stereo not given)	15%	-21%	-2	-13%	-1%
Cc1nn(-c2ccccc2)c(C)c1C(=O)OC(C)C(=O)NC1CCCCC1C (stereo not given)	?	52%	?	11µM*	?
COC(=O)[C@H](Cc1ccccc1)NC(=O)C1CCN(C(=O)[C@H](C)NS(=O)(=O)c2ccc(C)cc2)CC1	8%	113%	-26	20%	4%
O=C(Nc1ccccc1)Nc1ccc2snnc2c1	20%	-26%	11	11µM*	1%
Cc1ccc(NC(=O)Cn2cc(C(=O)c3cccs3)c3ccccc32)cc1C	-7%	.	?	.	4%
Cc1cc(NC(=O)CSc2nc(=O)n3cc(Cl)ccc3n2)no1	2%	-16%	-98*	7%	?
CCCc1cc(=O)[nH]c2nnc(SCCC(C)C)n12	-1%	.	?	.	1%
